Measurements from PubChem BioAssay (Tox21).
Values joined by “and” are separate entries in the source; they are usually repeats but may differ in a detail not shown here. Equal values may be shown once. Results filed as inconclusive are left out. A call without a number means that no potency is given here. Active and inactive are the calls of the source. Calls come from the whole dose curve; as a rule, active = well fitted cell-killing curve with a large enough effect in the repeat runs; inconclusive = weak or mixed curves; inactive = flat fitted curve, though single readings scatter.

experiment: qHTS assay to identify small molecule antagonists of the estrogen related receptor (ERR) signaling pathway from Tox21 library - cell viability counter screen (AID 1224834); conditions: ERR reporter cells viability, CellTiter-Fluor, 17.5 h; series mostly up to 92.4 µM; note: nearly all actives have a fitted effect of over 30% in size
Excerpt: National Center for Advancing Translational Sciences [NCATS]
NIH Chemical Genomics Center [NCGC]
U.S. Environmental Protection Agency [EPA]
National Institutes of Environmental Health Sciences [NIEHS]
National Toxicology Program [NTP]
U.S. Food and Drug Administration [FDA]
Estrogen related receptors (ERRs), the first orphan nuclear receptors discovered, play an important role in the control of cellular energy metabolism. ERRs are required for high-energy production in response to the environmental challenges. ERR-alpha was also identified as an adverse marker for breast cancer progression; ERR-alpha-positive tumors have a poor prognosis. To screen and to identify environmental compounds that perturb the ERR signaling pathways could provide valuable information for potential therapeutic or preventive measures in the treatment of metabolic disease. To differentiate true ERR antagonists or agonist from cytotoxic substances, the assay is multiplexed with cell viability assay.
Tox21 Assay Protocol Summary:
The ERR cells were dispensed at 2,000 cells/5 ul/well in 1536-well white plates using a Multidrop dispenser. After the assay plates were incubated at a 37 C/5% CO2 incubator for 6 hours, 23 nL of compounds dissolved in DMSO, positive and negative controls or DMSO only was transferred to the assay plate by a pin tool. The plates were incubated at 37 C for 17.5 hours. 1 ul/well of CellTiter-Fluor reagent was added into the assay plates using a Flying Reagent Dispenser. After 30-minute incubation at 37 C/5% CO2, the fluorescence intensity in the plates was measured using a ViewLux plate reader.
Potency is the fitted concentration of half-maximal effect.

SMILES | Potency
Nc1ccc(O)c([N+](=O)[O-])c1 | 21.7 µM (active)
CCCC[P+](CCCC)(CCCC)CCCC | inactive
Cc1cccc(C)c1 | inactive
CCCCCCCC(=O)OCC(COC(=O)CCCCCCC)OC(=O)CCCCCCC | inactive
Cc1cn([C@H]2C=C[C@@H](CO)O2)c(=O)[nH]c1=O | inactive
O=CC(=O)c1ccccc1 | inactive
O=C1O[C@H]([C@@H](O)CO)C(O)=C1O | inactive
CCCCCCCCCCCC[N+](C)(C)Cc1ccccc1 | 60 µM (active) and 66.4 µM (active) and 23.7 µM (active)
CN(C)CCOC(c1ccccc1)c1ccccc1 | inactive
CCCCCCCCCCCCCCCC[N+](C)(C)Cc1ccccc1 | 63.1 µM (active) and 49.4 µM (active) and 23.7 µM (active)
O=C1NS(=O)(=O)c2ccccc21 | inactive
CCOC(N)=O | inactive
NC1CCCCC1 | inactive
C1CCC(C(CC2CCCCN2)C2CCCCC2)CC1 (stereo not given) | 29.8 µM (active)
CC(C)NCC(O)c1ccc(O)c(O)c1 (stereo not given) | inactive
CCOc1ccc(NC(C)=O)cc1 | inactive
C=C(C)C(=O)OCC(C)O (stereo not given) | inactive
CN(C)C(=S)SC(=S)N(C)C | 1.98 µM (active) and 1.54 µM (active) and 1.68 µM (active)
CN[C@H]1CC[C@@H](c2ccc(Cl)c(Cl)c2)c2ccccc21 | 29.8 µM (active)
CC(O)(P(=O)(O)O)P(=O)(O)O | inactive

SMILES | Potency
Nc1c2c(nc3ccccc13)CCCC2 | inactive
Oc1ccccc1 | inactive
CC/C(=C(\c1ccccc1)c1ccc(OCCN(C)C)cc1)c1ccccc1 | 54.4 µM (active) and 54.9 µM (active) and 61.1 µM (active)
CC12CCC(CC1)C(C)(C)O2 | inactive
CN(C)CCOC(C)(c1ccccc1)c1ccccn1 (stereo not given) | inactive
COc1ccc(OC(F)(F)F)cc1CN[C@H]1CCCN[C@H]1c1ccccc1 | 54.5 µM (active)
CN(N=O)C(=O)N[C@@H]1[C@@H](O)[C@H](O)[C@@H](CO)O[C@@H]1O | inactive
CCCCCCc1ccc(O)cc1O | 61.3 µM (active)
O=C(O)CC(O)C(=O)O (stereo not given) | inactive
F[B-](F)(F)F | inactive
CN(C)C(=O)Nc1ccc(Cl)c(Cl)c1 | inactive
CC1(C)S[C@@H]2[C@H](NC(=O)[C@H](N)c3ccccc3)C(=O)N2[C@H]1C(=O)O | inactive
O=C1OC2(c3ccccc31)c1cc(Br)c(O)c(Br)c1Oc1c2cc(Br)c(O)c1Br | 11 µM (active) and 25 µM (active) and 26.6 µM (active)
CC(=O)Nc1c(I)c(NC(C)=O)c(I)c(C(=O)O)c1I | inactive
NS(=O)(=O)c1cc2c(cc1Cl)NCNS2(=O)=O | inactive
Cc1ncc([N+](=O)[O-])n1C | inactive
CS(=O)(=O)OCCCCOS(C)(=O)=O | inactive
Nc1ccc(S(N)(=O)=O)cc1 | inactive
CCCCC(CC)C(=O)O (stereo not given) | inactive
C[C@](N)(Cc1ccc(O)c(O)c1)C(=O)O | inactive
